Screening data as filed in PubChem BioAssay.
Most compounds without a hit are left out; they make up all but 3.6% or so of the library.
NPSR antagonist: antagonists of human neuropeptide S receptor cAMP signaling; CHO-NPSR cells, cAMP TR-FRET, antagonist mode; Potency, µM (highest dose often 38.3 µM), actives largely listed as inhibitors; AID 1461; 220,000 compounds, 1% hits; further: nearly all actives have a fitted effect of over 50% in size
Target sequence (Q6W5P4 whole entry, looked up): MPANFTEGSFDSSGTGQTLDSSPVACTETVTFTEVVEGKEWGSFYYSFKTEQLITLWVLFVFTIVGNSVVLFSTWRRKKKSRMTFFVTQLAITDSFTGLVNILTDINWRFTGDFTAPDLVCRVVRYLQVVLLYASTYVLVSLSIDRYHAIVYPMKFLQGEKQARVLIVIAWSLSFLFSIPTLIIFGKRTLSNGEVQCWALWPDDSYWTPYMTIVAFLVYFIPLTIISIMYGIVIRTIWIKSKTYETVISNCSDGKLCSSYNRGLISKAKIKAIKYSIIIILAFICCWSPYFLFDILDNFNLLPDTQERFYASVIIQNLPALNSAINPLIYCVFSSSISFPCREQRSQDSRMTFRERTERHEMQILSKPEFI
IMPase Li cell: membrane-permeable IMPase blocker, potentiated with lithium. 210,000 compounds, 0.35% hits. CHO-M1 cells, IP1 TR-FRET (IP-One), carbachol + lithium. Potency, µM (highest dose often 59.4 µM), hits mostly inhibitors;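 further: IP1 builds up when IMPase is blocked and the TR-FRET signal falls; nearly all actives have a fitted effect of over 50% in size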
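CHO-M1, 2000 cells/well, 16–30 h culture; cpd + low Li+, 30 min 37C; lysis with d2-IP1/Eu-anti-IP1 Ab, 10 min RT; TR-FRET 665/620 ratio and 620 channel; AC50 via Hill.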
Sfp PPTase inh: blocks B. subtilis Sfp PPTase activity; 310,000 compounds, 3.5% hits; Potency, µM, most hits filed as inhibitors; AID 1490; Q9F4F7; Biochemical Sfp PPTase activity, qHTS;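 further: the enzyme is Sfp with the accession as filed and its product quenches rhodamine fluorescence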
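Sfp 15 nM + cpd, 15 min RT; start w/ rhodamine-CoA 5 uM, BHQ-2-YbbR 12.5 uM (final); 50 mM Hepes pH 7.6, 10 mM MgCl2, 0.01% NP-40, 0.01% BSA; read 525/598 nm at 0 and 30 min.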
Epigenetic reg: regulators of epigenetic silencing causing reporter derepression in mouse cells. murine LDR cells, GFP reporter derepression, 30 h. Potency, µM (highest dose often 53.9 µM), hits mostly activators. 280,000 compounds, 0.2% hits; further: nearly all actives have a fitted effect of over 60% in size
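In this reporter-derepression format, murine cells bearing a silenced integrated CMV-GFP locus incubate with test compound (30 h, 37 C), then are washed and imaged; fluorescent objects of 20–120 um count as induced cells.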
KDM4E inh: inhibitors of human JMJD2E histone demethylase. AID 2147. 230,000 compounds, 1.6% hits. B2RXH2. JMJD2E catalytic domain, FDH-coupled NADH fluorescence (FDH is formaldehyde dehydrogenase). Potency, µM (top dose mostly 57.1 µM), actives largely listed as inhibitors; active means well fitted inhibition curve with a large enough effect, not every such curve was filed as active; inconclusive means small, poorly fitted or top-dose-only effect, or another doubt; inactive means no such curve, though single readings can be large or run the other way; further: nearly all actives have a fitted effect of over 50% in size
Target sequence (B2RXH2 1-337 limits assumed): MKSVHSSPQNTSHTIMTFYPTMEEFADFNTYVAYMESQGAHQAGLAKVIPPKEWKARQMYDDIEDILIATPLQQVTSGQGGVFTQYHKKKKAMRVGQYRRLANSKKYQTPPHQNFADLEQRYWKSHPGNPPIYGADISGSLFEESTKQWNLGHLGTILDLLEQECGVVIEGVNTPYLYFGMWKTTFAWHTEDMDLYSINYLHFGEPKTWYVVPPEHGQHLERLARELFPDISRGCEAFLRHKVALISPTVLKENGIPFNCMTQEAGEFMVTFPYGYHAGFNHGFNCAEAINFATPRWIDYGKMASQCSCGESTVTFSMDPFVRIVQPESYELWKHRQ
KAT2A inh: GCN5L2 (KAT2A) acetyltransferase inhibition. Q92830. GCN5L2 HAT assay, ThioGlo1 CoA-SH fluorescence. Potency, µM (highest dose often 58.9 µM), hits mostly inhibitors. 390,000 compounds, 0.21% hits. AID 504327
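qHTS, 1536-well. 20nM enzyme, pH 7.5 HEPES/EDTA/Tween-20 buffer; 15 min compound preinc., RT. Start: 75uM H3(1-25), 70uM AcCoA, 50uM ThioGlo1. Read Ex340/Em540 at t=0 (autofluorescence flag) and t=20 min.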
Numbers stand for hits; i = inactive; ? = inconclusive; nt = no result given; [ ] = dose if it differs, or a comment. Unless noted, the call rests on the fitted dose curve; in most records, active means well fitted curve in the direction sought with a large enough effect; inconclusive means small, poorly fitted or top-dose-only effect, or another doubt; inactive means no such curve, though single readings can be large; an effect the other way counts as inactive or inconclusive.

SMILES	NPSR antagonist	IMPase Li cell	Sfp PPTase inh	Epigenetic reg	KDM4E inh	KAT2A inh
CC(C)=NNc1nc2c(c(=O)n(C)c(=O)n2C)n1C	i	nt	22µM	i	i	i
CCN(CC)CCN(C(=O)c1cc2ccccc2cc1OC)c1nc2ccc(OC)cc2s1	nt	nt	50.1µM	nt	nt	i
CCOc1ccc(/C=N/Nc2ccccn2)cc1OC	i	i	56.2µM	i	i	i
S=C(c1ccccc1)N1CCN(C(=S)c2ccccc2)CC1	i	i	i	i	i	i
COc1ccc(NC(=O)CSc2nc(-c3cccs3)cc(C(F)(F)F)c2C#N)cc1	nt	nt	nt	?	nt	i
O=C(N/N=C/c1ccc(O)cc1)c1cc[n+](Cc2ccccc2)cc1	i	i	i	i	i	i
COc1ccc(OC)c(S(=O)(=O)Nc2ccc(Oc3ccccc3)cc2)c1	i	nt	i	i	i	i
COc1ccccc1C1CC(c2cccs2)=Nc2ccccc2S1 (stereo unspecified)	i	i	50µM	i	i	i
Cc1ccc2c(=O)c(C(=O)c3ccc(F)cc3)cn(CC(=O)NCc3ccccc3)c2n1	nt	nt	nt	?	nt	i
COc1ccc2c(c1)C(=O)[C@@H](OC(=O)N[C@H]1CCCc3ccccc31)[C@H](c1ccc(OC)c(Br)c1)O2	nt	i	i	i	i	nt
COc1ccc(CC(=O)Nc2ccc(-c3nnc(-c4ccccc4)o3)cc2)cc1OC	?	12.6µM	i	i	?	i
COc1ccc(OCc2nn3c(Cn4cnc5ccccc54)nnc3s2)cc1	i	i	25.1µM	i	i	i
CCC(=O)N1CCc2cc(S(=O)(=O)NCCC(=O)Nc3ccc(C)cc3)ccc21	nt	nt	nt	i	nt	i
CCn1c(SCC(=O)c2ccc(O)c(O)c2)nnc1-c1ccc(C)cc1	i	i	i	i	25.1µM	i
Cn1c(=O)n(Cc2ccccc2)c2ccccc21	i	i	i	i	i	i
COc1ccc(C)cc1Nc1n[n+](-c2ccccc2)c(-c2ccc(C(=O)O)cc2)s1	nt	nt	56µM	nt	nt	i
Cc1ccc(CNC(=O)c2ccc3c(=O)n(CCCN4CCCC4=O)c(=S)[nH]c3c2)cc1	i	i	i	i	i	i
O=[N+]([O-])c1ccc(N=Nc2c(Cl)cc(O)cc2Cl)cc1	7.9µM	nt	i	i	i	i
CC1C/C(=C/c2ccco2)C(=O)/C(=C/c2ccco2)C1 (stereo unspecified)	i	i	?	i	i	?
Nc1ccc(Sc2ccc([N+](=O)[O-])cc2)cc1	i	i	i	i	i	i
COc1ccccc1CNC(=O)C1CCN(S(=O)(=O)c2ccc3c(ccn3C)c2)CC1	nt	nt	nt	i	nt	i
Cc1ccc2[nH]c3nc(CCCn4ccnc4-c4ccccc4)nnc3c2c1	nt	nt	i	i[10.1 µM]	nt	nt
O=[N+]([O-])c1c(Nc2ccc(O)cc2)cc(Cl)c2nonc12	nt	nt	50.1µM	nt	nt	i
CC1CCc2nc3ncn(Cc4ccccc4F)c(=O)c3cc2C1 (stereo unspecified)	nt	nt	nt	i	nt	i
COc1cc(S(=O)(=O)Nc2ccccc2C)ccc1Cl	i	i	i	i	i	i
SMILES	NPSR antagonist	IMPase Li cell	Sfp PPTase inh	Epigenetic reg	KDM4E inh	KAT2A inh
Oc1c(C(Nc2cccc(C(F)(F)F)c2)c2cccnc2)ccc2cccnc12 (stereo unspecified)	i	i	?	i	?	i
Brc1ccccc1/C=N/Nc1ccc2ccccc2n1	i	i	39.8µM	i	i	i
COCCN(CCOC)S(=O)(=O)c1ccc(C(=O)Nc2sc3c(c2C(N)=O)CCCCC3)cc1	i	i	50.1µM	i	i	i
C/C=C1\COC(C(=O)NCCN2CCOCC2)(C(F)(F)F)C=C1C=C(C)C (stereo unspecified)	nt	nt	i	nt	nt	nt
COc1ccc(-n2ccnc(NCc3cccs3)c2=O)cc1	nt	nt	nt	i	nt	i
FC(F)(F)c1cccc(NC(=S)NNC(=S)Nc2cccc(C(F)(F)F)c2)c1	?	nt	25µM	i	i	?
CCOC(=O)c1ccccc1NC1CC(=O)N(c2ccccc2C)C1=O (stereo unspecified)	i	i	79µM	i	?	i
CCOc1ccc(NC(=S)NNC(=S)Nc2cccc(C(F)(F)F)c2)cc1	i	nt	35µM	i	i	?
COc1ccccc1NC(=O)CCCCCN1C(=O)c2cccc([N+](=O)[O-])c2C1=O	nt	nt	i	nt	nt	i
Cc1cccc(NC(=S)NC2CCCCC2)n1	i	i	50µM	i	i	i
COc1cc(C2c3c([nH]c(=O)[nH]c3=O)Nc3ccc4ccccc4c32)cc(OC)c1OC (stereo unspecified)	i	i	56µM	i	?	i
COc1ccc(CCNCC(O)c2ccccc2)cc1 (stereo unspecified)	i	i	i	i	7.94µM	i
COc1ccc(/C=N/NC(=O)c2cc(-c3ccc(Cl)cc3)n[nH]2)cc1OC	nt	nt	nt	i	nt	nt
CCCCc1nc2c(c3c1C[C@H](C)OC3)CN(C(=O)N[C@@H](C)c1ccccc1)CC2	nt	i	i	nt	i[11.4 µM]	nt
Cc1nc(N2N=C(c3ccc(Cl)cc3)CC2c2ccco2)sc1C(=O)N(C)C (stereo unspecified)	i	i	25µM	i	?	i
O=C(CSc1ccc(-c2cccnc2)nn1)c1ccc([N+](=O)[O-])cc1	i	i	i	i	i	i
O=C(CC(c1ccco1)S(=O)(=O)c1ccccc1)c1ccc(F)cc1 (stereo unspecified)	i	i	7.94µM	i	?	i
CS(=O)(=O)c1ccc(S(=O)CC(=O)Oc2ccc(Cl)cc2)c([N+](=O)[O-])c1 (stereo unspecified)	i	i	?	i	3.2µM	i
O=C1C=C(O)c2cccc3cccc1c23	nt	nt	i	nt	nt	i
NC(=S)NNc1cccc(Cl)c1	i	i	40µM	i	i	i
COC(=O)C1=C[C@@H](C(=O)OC)C2C3=C(C(=O)[C@]2(C)NC(=O)c2ccccc2)[C@H](C)n2c(=O)n(-c4ccccc4)c(=O)n2[C@@H]3C1 (stereo partly specified)	nt	nt	i	nt	nt	nt
O=C(CCc1ccccc1)Nc1nccs1	nt	nt	i	nt	nt	i
CC(C)Nc1oc(-c2ccccc2)nc1-c1cccc2ccccc12	nt	i	i	i	i	nt
Cc1ccc(C(C)C)c(OCCCCN2CCNCC2)c1	nt	nt	56µM	nt	nt	i
COc1ccc(-c2c(C3C4C=CCCC4(C)C(=O)N3Cc3ccccc3)ccc3ccccc23)cc1 (stereo unspecified)	nt	nt	i	nt	nt	nt
